The list is not random: actives were taken first. Their share in the collection is about 11%.
USP30 inh – human USP30 deubiquitinase inhibition; Q70CQ3; purified USP30, Ub-rhodamine cleavage fluorescence; inhibition, % at 25 µM; hit rate 5.3% among 47,000
USP17 inh – blocks human USP17 ubiquitin-rhodamine cleavage. purified USP17, Ub-rhodamine cleavage fluorescence, 3 h. inhibition, % at 50 µM. hit rate 6.5% among 47,000
USP28 block – human USP28 deubiquitinase inhibition. Q96RU2. purified USP28, Ub-rhodamine cleavage fluorescence, 30 min. inhibition, % at 25 µM. hit rate 3% among 47,000
Of the large screens only hits and unclear results are named; the others gave an inactive call. Cut-off read from the data, not from the text of the source: active = inhibition above about 30%; inactive = the rest.

Cc1ccccc1[C@H]1C[C@@H](O)[C@@H](O)[C@@H]1NC(=O)c1cccc(C#N)c1	USP30 inh 47
O=C(CNCc1cccc(Cl)c1)N1CCc2ccccc2C1	USP17 inh 46
CC(NC(=O)Cc1nnc(-c2ccccn2)o1)c1ccccc1 (stereo unspecified)	none
Cc1ccc(C)c(NC(=O)C[n+]2cc(-c3ccc(F)cc3)n3c2CCC3)c1	none
Cc1ccc(F)cc1NCc1cc(=O)n2ccsc2n1	none
Fc1cccc(Cn2cc(-c3noc(-c4ccncc4)n3)nn2)c1	USP17 inh 66.5
Cc1ccc(C)c(NC(=O)c2cc(-c3cccnc3)n[nH]2)c1	none (no result: USP17 inh)
COc1cccc(-c2ocnc2C(=O)Nc2cc(C)ccc2C)c1	none
Cn1cc(-c2cnc(N3CCCC3)nc2)cc1C(=O)NCc1cccnc1	none
O=c1c2c(ccn1Cc1cc(F)ccc1F)ccn2Cc1cccnc1	USP28 block 68.2
COc1cnc(CSc2ccc(C)cc2)cc1OCC(=O)Nc1ccccc1	USP30 inh 35.6
O=C(NCc1ccccc1Cl)c1nc(-c2ccc3[nH]ccc3c2)no1	USP30 inh 47, USP17 inh 49
COc1ccc(C(=O)NCCc2cccs2)cc1	none
Cc1cc(C)nc(NC(=O)c2csnn2)c1	none
O=C(COC(=O)CCCc1c[nH]c2ccccc12)Nc1ccc2c(c1)OCO2	USP28 block 40
CCS(=O)(=O)N1CCOC2(CCCN(c3ncc(F)cn3)C2)C1 (stereo unspecified)	none
CCOC(=O)c1cnc(C(F)(F)F)nc1Sc1n[nH]c(-c2cccs2)n1	USP17 inh 85.8
Clc1ccc(Oc2nc3ccccc3c3nnc(-c4ccc(Br)cc4)n23)c(Cl)c1	USP17 inh 37
O=C(c1ccc(C(F)(F)F)nc1)N1CCc2nc3ccncc3cc2C1	none
O=C(Cn1c(=O)n(-c2ccccc2)c2ncccc21)NCc1ccccc1F	none
O=C1OC(C(=O)N2CCN(C(=O)c3ccco3)CC2)Cc2ccccc21 (stereo unspecified)	none
Cc1noc(C)c1CCn1ccc2ccn(Cc3cccnc3)c2c1=O	none
COc1ccc(OC)c(Nc2cc(C(=O)NCc3cccnc3)c3ccccc3n2)c1	none
Fc1ccc(Cn2cc(-c3noc(-c4cccnc4)n3)nn2)cc1	none
O=C(NCc1ccc2c(c1)OCO2)c1[nH]nc2c1CCc1ccccc1-2	USP30 inh 56.9, USP17 inh 60.0
CC(C)c1nccn1-c1nccnc1C1CCCN(C(=O)c2cccnc2)C1 (stereo unspecified)	none
Cc1ccc(NC(=O)c2cc(-c3ccccn3)nc3ccc(C)cc23)cc1	none
N#Cc1ccc(NCC(=O)Nc2ccccc2Br)nc1	none
O=[N+]([O-])c1cc(C(F)(F)F)ccc1N1CCC(n2cccc2)CC1	none
CCc1ccc(-c2nc(SCC(=O)Nc3ccc4[nH]c(=O)[nH]c4c3)n[nH]2)cc1	USP30 inh 58, USP17 inh 37
COc1ccccc1CC(=O)Nc1cnc(-c2ccccc2)nc1	none
COc1ccc(S(=O)(=O)n2cc3c(=O)n(C(C)C)c(=O)n(C(C)C)c3n2)cc1	none
CCc1ccc(NS(=O)(=O)c2cc3n(c2)CCCN(C)C3=O)cc1	none
O=S(=O)(NCC12CC3CC(CC(C3)C1)C2)c1ccc(Cl)c2ccccc12	none
Cc1ccccc1NC(=O)c1cc(-c2cccc([N+](=O)[O-])c2)oc1C	none
COc1ccccc1NC(=O)COc1cc(C)nc(-c2ccc(C)cc2)n1	USP30 inh 62, USP17 inh 56
CCCCN(C)C(=O)c1cc2c(=O)n3cccc(C)c3nc2n1Cc1ccccc1	USP30 inh 42, USP17 inh 63
O=C(CC1CCCC1)N1CCN(C(=O)c2cnn3ccccc23)CC1	none
CC(C)(C)c1ccc(C(=O)OCC(=O)Nc2ccc3c(c2)OCO3)cc1	none
Cc1nnn2c1COCC(CNS(=O)(=O)c1ccc(F)cc1)C2 (stereo unspecified)	none
O=C(O)c1cc(NC(=O)C(Sc2cccc(NC(=O)c3ccccc3F)c2)c2ccccc2)ccc1O (stereo unspecified)	none
CCCc1noc(-c2ccnc(-n3ncc(C(=O)N4CCCCC4)c3C)c2)n1	none
CCOC(=O)c1sc2ccccc2c1S(=O)(=O)Nc1ccccc1C	none
COc1cccc(C(=O)NCCc2csc(-c3cccnc3)n2)c1	none
O=C(CCc1ccccc1)Nc1nnc(-c2ccc(Br)cc2)s1	none (no result: USP17 inh)
Cc1cccc2nc(-c3cccnc3)c(NC3CCCC3)n12	USP28 block 43

Assay outcomes as filed in PubChem BioAssay.
